Experimental data reported in PubChem BioAssay (NCI).
This is part of a sample that, as a whole, favours compounds with a hit. Of some 79,000 tested, about 15% had one in any assay. The source made the active and inactive calls. Rule as the data show it: active = growth inhibition above about 70%; inactive = the rest.

Tests used:
[1] = NCI Yeast Anticancer Drug Screen. Data for the rad52 strain (AID 147);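 also: 0% = growth of vehicle-treated control cultures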; settings: S. cerevisiae rad52 mutant growth inhibition, stronger effect = higher value
How it was run: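 Yeast strain carrying a DNA damage repair alteration was exposed to test compounds. Growth inhibition was measured relative to vehicle-treated controls.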

[2] = NCI Yeast Anticancer Drug Screen. Data for the wt1 strain (AID 149);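 also: 0% = growth of vehicle-treated wt1 cultures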; settings: S. cerevisiae wt1 strain (SPY 50644) growth inhibition, stronger effect = higher value
How it was run: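 Compounds are added to wt1 yeast cultures. Growth is then measured. Inhibition is expressed relative to vehicle-treated controls.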

[3] = NCI Yeast Anticancer Drug Screen. Data for the rad50EPP+ strain (AID 151);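 also: 0% = growth of vehicle-treated control cultures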; settings: S. cerevisiae rad50 mutant strain, stronger effect = higher value
How it was run: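 Yeast strain carrying rad50 alteration (rad50EPP+) exposed to compounds; growth inhibition measured relative to vehicle-treated controls.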

[4] = NCI Yeast Anticancer Drug Screen. Data for the mgt1 strain (AID 153); settings: S. cerevisiae mgt1 mutant growth inhibition, stronger effect = higher value
How it was run: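 Yeast mgt1 strain (DNA repair/cell-cycle alteration panel) exposed to compounds; growth inhibition measured relative to vehicle-treated controls.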

[5] = NCI Yeast Anticancer Drug Screen. Data for the rad50 strain (AID 155);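 also: 0% = growth of vehicle-only cultures of the same strain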; settings: S. cerevisiae rad50 strain growth inhibition, stronger effect = higher value
How it was run: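 Inhibition values express reduced yeast growth in compound-treated cultures relative to vehicle-treated controls.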

[6] = NCI Yeast Anticancer Drug Screen. Data for the mec2-1 strain (AID 157); settings: S. cerevisiae mec2-1 strain, stronger effect = higher value
How it was run: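 mec2-1 yeast strain, carrying an alteration in DNA damage repair or cell cycle control, was exposed to compounds; growth inhibition was measured relative to vehicle-treated controls.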

[7] = NCI Yeast Anticancer Drug Screen. Data for the rad14 strain (AID 159);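 also: 0% = growth of vehicle-treated control cultures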; settings: S. cerevisiae rad14 strain growth inhibition, stronger effect = higher value
How it was run: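 A mutant yeast strain defective in DNA damage repair is treated with compound; inhibition of its growth is scored against untreated, vehicle-exposed cultures.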

[8] = NCI Yeast Anticancer Drug Screen. Data for the sgs1 mgt1 strain (AID 161);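 also: 0% = growth of cultures given vehicle only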; settings: S. cerevisiae sgs1 mgt1 strain, stronger effect = higher value
How it was run: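 Yeast cells carrying a defined DNA-repair defect were exposed to test compounds. Growth inhibition was measured relative to vehicle-treated controls.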

[9] = NCI Yeast Anticancer Drug Screen. Data for the CLN2oe strain (AID 163);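 also: 0% = growth of vehicle-only control cultures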; settings: S. cerevisiae CLN2oe strain, stronger effect = higher value
How it was run: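 Yeast cells carrying a defined cell-cycle control alteration were exposed to test compounds. Growth inhibition was scored against vehicle-treated control cultures.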

[10] = NCI Yeast Anticancer Drug Screen. Data for the cln2 rad14 strain (AID 165);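 also: 0% = growth equal to vehicle treated cultures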; settings: S. cerevisiae cln2 rad14 strain, stronger effect = higher value
How it was run: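 Yeast carrying cln2 and rad14 alterations (cell cycle control and DNA damage repair) were exposed to compounds. Growth inhibition was measured against vehicle-treated controls.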

[11] = NCI Yeast Anticancer Drug Screen. Data for the bub3 strain (AID 167); settings: S. cerevisiae bub3 mutant strain, stronger effect = higher value
How it was run: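 Steps: expose the mutant yeast strain to compound; grow alongside vehicle-treated cultures; measure growth; express inhibition against the vehicle cultures.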

[12] = NCI Yeast Anticancer Drug Screen. Data for the wt2 strain (AID 169);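 also: 0% = growth of vehicle-treated yeast cultures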; settings: S. cerevisiae wt2 strain growth inhibition, stronger effect = higher value
How it was run: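 Yeast cells were exposed to test compounds, and growth inhibition was measured relative to vehicle-treated controls.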

[13] = NCI Yeast Anticancer Drug Screen. Data for the mlh1 strain (AID 171);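 also: 0% = growth of vehicle-treated control cultures of the same strain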; settings: S. cerevisiae mlh1 strain growth inhibition, stronger effect = higher value
How it was run: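 Yeast carrying a defined genetic alteration in DNA damage repair or cell cycle control were exposed to test compounds. Growth inhibition was measured relative to vehicle-treated controls.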

[14] = NCI Yeast Anticancer Drug Screen. Data for the sgs1 strain (AID 173);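 also: 0% = growth of vehicle-only control cultures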; settings: S. cerevisiae sgs1 mutant, stronger effect = higher value
How it was run: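 Yeast mutant strains carrying defined defects in DNA damage repair or cell cycle control were exposed to test compounds. Growth inhibition was scored against vehicle-treated controls.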

[15] = NCI Yeast Anticancer Drug Screen. Data for the mlh1 rad18 strain (AID 175); settings: S. cerevisiae mlh1 rad18 strain growth inhibition, stronger effect = higher value
How it was run: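 Growth inhibition of the yeast strain was measured after compound exposure and expressed relative to vehicle-treated controls. The strain carries defined defects in DNA damage repair.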

[16] = NCI Yeast Anticancer Drug Screen. Data for the rad18 strain (AID 177); settings: S. cerevisiae rad18 mutant growth inhibition, stronger effect = higher value
How it was run: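 Yeast carrying a defined DNA damage repair alteration were exposed to compounds. Growth inhibition was expressed relative to vehicle-treated controls.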

[17] = at 5.0 µM (retest, dose inferred, filed as 0.5)
[18] = at 50.0 µM (retest, dose inferred, filed as 5.0)

Measured: growth inhibition

Nc1cccc(-c2cc[cH-]c2)c1.[Fe+2].c1cc[cH-]c1
active: [1]; at 100.0 µM 95% | [3]; at 100.0 µM 76% | [4]; at 100.0 µM 93% | [5]; at 100.0 µM 96% | [6]; at 100.0 µM 79% | [7]; at 100.0 µM 96% | [11]; at 100.0 µM 86% | [12]; at 100.0 µM 95% | [13]; at 100.0 µM 96% | [14]; at 100.0 µM 99% | [16]; at 100.0 µM 97%
inactive: [1]; at 1.2 µM -2% | [1]; at 3.7 µM 6% | [1]; at 11.0 µM 15% | [1]; at 33.0 µM 39% | [2]; at 1.2 µM -1% | [2]; at 3.7 µM -3% | [2]; at 11.0 µM -3% | [2]; at 33.0 µM 2% | [2]; at 100.0 µM 50% | [3]; at 1.2 µM -1% | [3]; at 3.7 µM 9% | [3]; at 11.0 µM 21% | [3]; at 33.0 µM 20% | [4]; at 1.2 µM -4% | [4]; at 3.7 µM -3% | [4]; at 11.0 µM -2% | [4]; at 33.0 µM 4% | [5]; at 1.2 µM -3% | [5]; at 3.7 µM 3% | [5]; [17] -14% | [5]; at 11.0 µM 16% | [5]; at 33.0 µM 35% | [5]; [18] 15% | [5]; at 50.0 µM 35.5% | [6]; at 1.2 µM -2% | [6]; at 3.7 µM -3% | [6]; [17] -18% | [6]; at 11.0 µM -3% | [6]; at 33.0 µM 3% | [6]; [18] -10% | [6]; at 50.0 µM 38.5% | [7]; at 1.2 µM 0% | [7]; at 3.7 µM 6% | [7]; at 11.0 µM 14% | [7]; at 33.0 µM 25% | [8]; [17] -9% | [8]; [18] 7% | [8]; at 50.0 µM 31.4% | [9]; at 1.2 µM -11% | [9]; at 3.7 µM -5% | [9]; at 11.0 µM -6% | [9]; at 33.0 µM -1% | [9]; at 100.0 µM 64% | [10]; [17] -8% | [10]; [18] 9% | [10]; at 50.0 µM 17.6% | [11]; at 1.2 µM 6% | [11]; at 3.7 µM 6% | [11]; [17] 5% | [11]; at 11.0 µM 7% | [11]; at 33.0 µM 27% | [11]; [18] 68% | [11]; at 50.0 µM 58.2% | [12]; at 1.2 µM 6% | [12]; at 3.7 µM 4% | [12]; at 11.0 µM 9% | [12]; at 33.0 µM 3% | [13]; at 1.2 µM -3% | [13]; at 3.7 µM 2% | [13]; at 11.0 µM 8% | [13]; at 33.0 µM 23% | [14]; at 1.2 µM -10% | [14]; at 3.7 µM -30% | [14]; at 11.0 µM 11% | [14]; at 33.0 µM 54% | [15]; [17] -21% | [15]; [18] 39% | [15]; at 50.0 µM 55.5% | [16]; at 1.2 µM -4% | [16]; at 3.7 µM 7% | [16]; at 11.0 µM 26% | [16]; at 33.0 µM 50%
